Structures are written as SMILES. Values joined by “and” are separate entries in the source; they are usually repeats but may differ in a detail not shown here. Equal values may be shown once. The source holds several records for some structures; these can differ, active in one and inactive in another. Active and inactive are the calls of the source. The calls were made as follows: active = hit-call score of the fitted dose curve at least 0.9, where 1 is the maximum; inactive = score below 0.9.

Read-out in the experiment: Epidermal growth factor receptor (EGFR), EGFR (gene 1956)
The experiment is described as follows: BSK_hDFCGF_EGFR: BioMAP Diversity Plus: hDFCGF Assay for Epidermal growth factor receptor (EGFR) Biomarker Activity (AID 2283057). The note with it: primary human foreskin fibroblasts; actives raise or lower the signal. The procedure:
BSK_hDFCGF is a cell-based, multiplexed-readout assay that uses foreskin fibroblast, a human skin primary cell, with measurements taken at 24 hours after chemical dosing in a 96-well plate.BSK_hDFCGF_EGFR is an assay component measured in the BSK_hDFCGF assay. It measures EGFR antibody related to regulation of gene expression using ELISA technology.Data from the assay component BSK_hDFCGF_EGFR was analyzed into 1 assay endpoint. This assay endpoint, BSK_hDFCGF_EGFR, was analyzed with bidirectional fitting relative to DMSO as the negative control and baseline of activity. Using a type of binding reporter, gain or loss-of-signal activity can be used to understand changes in the signaling as they relate to the gene EGFR. Furthermore, this assay endpoint can be referred to as a primary readout, because this assay has produced multiple assay endpoints where this one serves a signaling function. To generalize the intended target to other relatable targets, this assay endpoint is annotated to the kinase intended target family, where the subfamily is receptor tyrosine kinase.
The levels of cell surface (or secreted, indicated by the prefix "s") biomarker endpoints were measured by ELISA. Overt cytotoxicity to cells in confluent adherent cultures (all systems other than the BT system) was assessed by measuring total protein levels using sulforhodamine B (SRB) staining in parallel cultures at the time of biomarker measurements, indicated as SRB endpoints. For proliferation assays for adherent cell types, individual cell types are cultured at sub-confluence and relative cell numbers quantified by SRB staining at time points optimized for each system (48 h: 3C and CASM3C systems; 72 h: BT and HDF3CGF systems; 96 h: SAg system). SRB was performed by staining cells with 0.1% SRB after fixation with 10% TCA and reading wells at 560 nm.Viability and proliferation of PBMC (T cells) was quantified by Alamar Blue reduction for the SAg and BT systems. For PBMC viability (referred to as PBMC Cytotoxicity within the assay endpoint names), cells were plated (75,000/well in a 96-well plate) and then chemical samples added for 1 h before addition of activators, SEB and TSST-1 (20 ng/mL final concentration each). Cells were incubated for 90 h. Then, Alamar Blue (20 uL/well) (Invitrogen, Cat DAL1100) was added for 6 h, and the plates were read with a fluorescence microplate reader at 546/580 nm (excitation/emission). For PBMC proliferation, cells were plated and activated as above but incubated for only 16 h prior to addition of Alamar Blue. Plates were read after 6 h.
On to `O=S(=O)(Cl)C(F)(F)C(F)(F)C(F)(F)C(F)(F)C(F)(F)C(F)(F)C(F)(F)C(F)(F)F`, for which the result was inactive.
Consider `CNS(=O)(=O)C(F)(F)C(F)(F)C(F)(F)C(F)(F)C(F)(F)C(F)(F)C(F)(F)C(F)(F)F`, for which the result was inactive.
In the case of `CCN(CC)c1ccc(C=O)cc1`, the result was inactive.
As for `NS(=O)(=O)C(F)(F)C(F)(F)C(F)(F)C(F)(F)C(F)(F)C(F)(F)F`, the result was inactive.
Take `O=C(O)C(F)(F)C(F)(F)C(F)(F)C(=O)O`: the outcome was inactive.
The same measure, in the same setting: with `OCC(F)(F)C(F)(F)C(F)(F)C(F)(F)C(F)(F)C(F)(F)CO` the entry was “inactive”; with `O=C1C=CC(=O)N1c1ccc(Cc2ccc(N3C(=O)C=CC3=O)cc2)cc1`, “inactive”.
`FC(F)(F)C(F)(F)C(F)(F)C(F)(F)C(F)(F)C(F)(F)CC[Si](Cl)(Cl)Cl`: the result was inactive.
Regarding `FC(F)(F)C(F)(F)C(F)(F)C(F)(F)C(F)(F)C(F)(F)C(F)(F)CCI`, the outcome was inactive.
Consider `O=S(=O)(OCC(F)(F)F)C(F)(F)C(F)(F)C(F)(F)C(F)(F)F`, for which the result was inactive.
The same measure, in the same setting: with `COC(F)(C(F)F)C(F)(F)F` (stereo not given) the entry was “inactive”.
Consider `CCN(CC)c1ccc(C=O)c(O)c1`, for which the outcome was inactive.
Consider `Nc1cc([N+](=O)[O-])cc(Cl)c1O`, for which the result was inactive.
On the same count and under the same terms, then `C=CC(=O)OCCC(F)(F)C(F)(F)C(F)(F)C(F)(F)F`, with “inactive”; and `NC(=O)C(F)(F)C(F)(F)C(F)(F)C(F)F`, with “inactive”.
As for `OCCCCC(F)(F)C(F)(F)C(F)(F)C(F)(F)F`, the outcome was inactive.
Still for that read-out and setting: with `O=C1c2c(O)ccc(Nc3ccc(CCO)cc3)c2C(=O)c2c([N+](=O)[O-])ccc(O)c21` the entry was “inactive”.
Regarding `Cc1ccc(O)c(-n2nc3ccccc3n2)c1`, the outcome was inactive.
Regarding `CCOC(C=C(C)CCC=C(C)C)OCC`, the result was inactive.
As to `OCCCC(F)(F)C(F)(F)C(F)(F)C(F)(F)C(F)(F)C(F)(F)C(F)(F)C(F)(F)F`, the half-maximal activity concentration (AC50) is 3.16 µM (active) and 3.2 µM (active).
For `CCOC(=O)CC(=O)C(F)(F)C(F)(F)F`, the outcome was inactive.
For the compound `O=C(O)C(F)(F)C(F)(F)C(F)(F)OC(F)(C(F)(F)F)C(F)(F)F`, the result was inactive.
In the case of `O=C(O)C(F)(F)C(F)(F)C(F)(F)C(F)(F)C(F)(F)C(F)(F)C(F)F`, the AC50 is 30 µM (active) and 1.81 µM (active); the outcome was inactive.
Consider `OCC(F)(F)C(F)(F)C(F)(F)CO`, for which the result was inactive.
For `C[C@]12CC[C@H]3C(=CCc4cc(O)ccc43)[C@@H]1CCC2=O`, the result was inactive.
As to `Brc1nc2ccccc2s1`, the outcome was inactive.
With `O=C=NCc1cccc(CN=C=O)c1`, the result was inactive.
On the same count and under the same terms, with `C=CC(=O)OCC(F)(F)C(F)(F)C(F)(F)COC(=O)C=C` the entry was “inactive”.
As for `NC(=O)C(F)(F)C(F)(F)C(F)(F)C(F)(F)C(N)=O`, the outcome was inactive.
As for `O=C(c1ccccc1)c1ccc(O)cc1O`, the result was inactive.
With `O=C(O)C(F)(F)C(F)(F)C(F)(F)OC(F)(F)F`, the outcome was inactive.
Turning to `NC(=O)C(F)(F)C(F)(F)C(F)(F)F`, the outcome was inactive.
On to `CCN(CC)c1ccc(N=Nc2ccccc2)cc1`, for which the outcome was inactive.
As for `C[Si](Cl)(Cl)CCC(F)(F)C(F)(F)C(F)(F)C(F)(F)C(F)(F)C(F)(F)F`, the result was inactive.
Turning to `OCC(O)CC(F)(F)C(F)(F)C(F)(F)C(F)(F)C(F)(F)C(F)(F)C(F)(F)C(F)(F)F` (stereo not given), the outcome was inactive.
Turning to `C=CC(=O)OCC(F)(F)C(F)(F)C(F)(F)C(F)(F)C(F)(F)C(F)(F)C(F)(F)C(F)F`, the outcome was inactive.
Take `FC(F)(F)C(F)(F)C(F)(F)CC1CO1` (stereo not given): the result was inactive.
With `NCC(F)(F)C(F)(F)C(F)(F)C(F)(F)C(F)(F)C(F)(F)C(F)(F)C(F)(F)F`, the outcome was inactive.
Take `CCN=C1C=CC(=C(c2ccc(N(CC)CC)cc2)c2ccc(N(CC)CC)cc2)c2ccccc21`: the result was inactive.

As a reminder, the AC50 is the concentration at which the activity in the assay is half-maximal.

(Values after PubChem BioAssay (EPA / NIEHS).)
